How the values were obtained:
[1] = molecular target: Tyrosine-protein kinase Fyn (Homo sapiens) (UniProt P06241); conditions: at 1 µM
[2] = molecular target: Tyrosine-protein kinase HCK (Homo sapiens) (UniProt P08631); conditions: at 0.1 µM
[3] = molecular target: Tyrosine-protein kinase HCK (Homo sapiens) (UniProt P08631); conditions: at 1 µM
[4] = molecular target: Insulin-like growth factor 1 receptor (Homo sapiens) (UniProt P08069); conditions: at 0.1 µM
[5] = molecular target: Insulin-like growth factor 1 receptor (Homo sapiens) (UniProt P08069); conditions: at 1 µM
[6] = molecular target: Insulin receptor (Homo sapiens) (UniProt P06213); conditions: at 0.1 µM
[7] = molecular target: Insulin receptor (Homo sapiens) (UniProt P06213); conditions: at 1 µM
[8] = molecular target: Insulin receptor-related protein (Homo sapiens) (UniProt P14616); conditions: at 0.1 µM
[9] = molecular target: Insulin receptor-related protein (Homo sapiens) (UniProt P14616); conditions: at 1 µM
[10] = molecular target: T1, Tyrosine-protein kinase ITK/TSK (Homo sapiens) (UniProt Q08881); conditions: at 0.1 µM;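 note: mean percent inhibition of ITK from the GSK PKIS screen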
T1 sequence (whole entry): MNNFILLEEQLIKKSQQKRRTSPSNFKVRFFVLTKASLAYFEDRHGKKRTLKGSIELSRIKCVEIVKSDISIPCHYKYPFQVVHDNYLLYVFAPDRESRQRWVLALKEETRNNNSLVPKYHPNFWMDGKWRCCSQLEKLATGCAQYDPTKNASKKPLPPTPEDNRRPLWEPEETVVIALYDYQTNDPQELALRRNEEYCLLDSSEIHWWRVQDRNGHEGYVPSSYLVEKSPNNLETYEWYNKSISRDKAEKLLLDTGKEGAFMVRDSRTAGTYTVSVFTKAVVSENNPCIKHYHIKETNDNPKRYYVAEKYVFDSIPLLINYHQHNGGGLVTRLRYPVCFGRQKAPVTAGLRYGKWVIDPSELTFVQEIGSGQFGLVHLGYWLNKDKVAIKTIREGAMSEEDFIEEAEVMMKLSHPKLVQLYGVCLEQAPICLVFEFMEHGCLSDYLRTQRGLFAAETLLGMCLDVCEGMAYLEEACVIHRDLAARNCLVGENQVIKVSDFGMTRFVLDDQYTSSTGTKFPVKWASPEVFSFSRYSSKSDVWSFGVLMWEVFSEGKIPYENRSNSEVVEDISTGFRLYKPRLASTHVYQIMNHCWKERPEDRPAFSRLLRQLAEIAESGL

Sequence of Insulin-like growth factor 1 receptor (Homo sapiens) (P08069 31-736 limits assumed): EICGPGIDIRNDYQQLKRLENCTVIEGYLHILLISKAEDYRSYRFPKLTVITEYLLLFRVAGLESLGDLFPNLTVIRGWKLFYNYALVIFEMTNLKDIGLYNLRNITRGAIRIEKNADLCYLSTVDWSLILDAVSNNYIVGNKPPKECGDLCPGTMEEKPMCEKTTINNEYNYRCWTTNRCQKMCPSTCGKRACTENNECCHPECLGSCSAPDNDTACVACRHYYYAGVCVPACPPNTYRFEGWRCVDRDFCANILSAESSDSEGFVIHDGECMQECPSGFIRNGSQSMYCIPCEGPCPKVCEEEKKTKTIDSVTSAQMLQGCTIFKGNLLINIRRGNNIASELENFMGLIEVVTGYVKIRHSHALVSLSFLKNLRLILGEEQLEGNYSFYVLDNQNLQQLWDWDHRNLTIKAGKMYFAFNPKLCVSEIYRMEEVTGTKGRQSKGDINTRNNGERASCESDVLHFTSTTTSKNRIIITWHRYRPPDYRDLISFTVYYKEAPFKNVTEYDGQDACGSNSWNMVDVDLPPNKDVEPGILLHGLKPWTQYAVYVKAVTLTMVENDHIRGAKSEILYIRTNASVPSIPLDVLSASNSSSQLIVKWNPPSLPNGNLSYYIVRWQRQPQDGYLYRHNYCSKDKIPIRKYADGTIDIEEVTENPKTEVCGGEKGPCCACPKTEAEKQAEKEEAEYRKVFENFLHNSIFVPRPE
Sequence of Insulin-like growth factor 1 receptor (Homo sapiens) (P08069 741-1367 limits assumed): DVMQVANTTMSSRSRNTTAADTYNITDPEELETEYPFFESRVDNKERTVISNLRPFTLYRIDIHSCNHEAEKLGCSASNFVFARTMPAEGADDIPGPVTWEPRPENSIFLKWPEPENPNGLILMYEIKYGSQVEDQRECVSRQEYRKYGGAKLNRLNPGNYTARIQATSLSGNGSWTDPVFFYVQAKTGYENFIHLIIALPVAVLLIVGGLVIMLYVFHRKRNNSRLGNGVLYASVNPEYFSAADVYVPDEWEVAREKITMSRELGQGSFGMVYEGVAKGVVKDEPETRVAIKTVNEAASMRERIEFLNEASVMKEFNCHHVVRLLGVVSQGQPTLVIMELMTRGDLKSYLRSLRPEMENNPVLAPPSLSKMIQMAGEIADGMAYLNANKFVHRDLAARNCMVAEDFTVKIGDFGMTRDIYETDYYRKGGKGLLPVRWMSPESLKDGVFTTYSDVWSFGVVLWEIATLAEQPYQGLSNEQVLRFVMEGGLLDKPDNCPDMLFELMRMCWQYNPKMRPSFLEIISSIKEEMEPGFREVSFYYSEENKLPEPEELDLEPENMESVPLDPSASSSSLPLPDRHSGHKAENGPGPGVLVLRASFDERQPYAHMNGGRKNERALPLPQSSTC
Sequence of Tyrosine-protein kinase Fyn (Homo sapiens) (P06241 2-537 limits assumed): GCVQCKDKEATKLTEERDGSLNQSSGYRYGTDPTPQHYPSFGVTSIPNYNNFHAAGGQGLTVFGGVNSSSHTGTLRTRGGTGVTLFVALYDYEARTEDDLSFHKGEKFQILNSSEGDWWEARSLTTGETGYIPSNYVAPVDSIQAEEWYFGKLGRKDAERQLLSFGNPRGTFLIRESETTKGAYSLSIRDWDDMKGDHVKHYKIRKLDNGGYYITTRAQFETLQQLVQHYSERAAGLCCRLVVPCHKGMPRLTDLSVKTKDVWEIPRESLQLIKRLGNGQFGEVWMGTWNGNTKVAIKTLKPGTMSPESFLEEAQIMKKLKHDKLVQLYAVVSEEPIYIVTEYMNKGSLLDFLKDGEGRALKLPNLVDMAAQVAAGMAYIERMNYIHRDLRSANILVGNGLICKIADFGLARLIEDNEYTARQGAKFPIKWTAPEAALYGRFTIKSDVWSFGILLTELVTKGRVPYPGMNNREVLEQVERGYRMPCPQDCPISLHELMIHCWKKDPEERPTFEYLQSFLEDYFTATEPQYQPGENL
Sequence of Insulin receptor (Homo sapiens) (P06213 28-758 limits assumed): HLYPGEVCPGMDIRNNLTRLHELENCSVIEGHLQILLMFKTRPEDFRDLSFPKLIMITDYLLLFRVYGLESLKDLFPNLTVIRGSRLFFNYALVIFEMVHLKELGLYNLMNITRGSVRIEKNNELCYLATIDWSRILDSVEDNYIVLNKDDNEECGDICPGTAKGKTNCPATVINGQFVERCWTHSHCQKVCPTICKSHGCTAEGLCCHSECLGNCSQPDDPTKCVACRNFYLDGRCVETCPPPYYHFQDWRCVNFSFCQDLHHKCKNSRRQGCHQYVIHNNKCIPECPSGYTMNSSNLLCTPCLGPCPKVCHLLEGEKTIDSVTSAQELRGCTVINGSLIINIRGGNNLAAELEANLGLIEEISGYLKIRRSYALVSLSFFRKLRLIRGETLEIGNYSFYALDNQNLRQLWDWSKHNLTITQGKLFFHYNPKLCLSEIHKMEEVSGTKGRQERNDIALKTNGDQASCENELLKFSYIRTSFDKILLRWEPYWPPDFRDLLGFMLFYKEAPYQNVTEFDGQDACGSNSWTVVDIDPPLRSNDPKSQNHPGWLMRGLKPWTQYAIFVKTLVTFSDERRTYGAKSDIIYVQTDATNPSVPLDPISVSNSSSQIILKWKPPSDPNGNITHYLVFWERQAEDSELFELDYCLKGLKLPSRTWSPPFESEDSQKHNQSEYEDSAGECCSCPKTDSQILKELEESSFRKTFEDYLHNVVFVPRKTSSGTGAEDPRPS
Sequence of Insulin receptor (Homo sapiens) (P06213 763-1382 limits assumed): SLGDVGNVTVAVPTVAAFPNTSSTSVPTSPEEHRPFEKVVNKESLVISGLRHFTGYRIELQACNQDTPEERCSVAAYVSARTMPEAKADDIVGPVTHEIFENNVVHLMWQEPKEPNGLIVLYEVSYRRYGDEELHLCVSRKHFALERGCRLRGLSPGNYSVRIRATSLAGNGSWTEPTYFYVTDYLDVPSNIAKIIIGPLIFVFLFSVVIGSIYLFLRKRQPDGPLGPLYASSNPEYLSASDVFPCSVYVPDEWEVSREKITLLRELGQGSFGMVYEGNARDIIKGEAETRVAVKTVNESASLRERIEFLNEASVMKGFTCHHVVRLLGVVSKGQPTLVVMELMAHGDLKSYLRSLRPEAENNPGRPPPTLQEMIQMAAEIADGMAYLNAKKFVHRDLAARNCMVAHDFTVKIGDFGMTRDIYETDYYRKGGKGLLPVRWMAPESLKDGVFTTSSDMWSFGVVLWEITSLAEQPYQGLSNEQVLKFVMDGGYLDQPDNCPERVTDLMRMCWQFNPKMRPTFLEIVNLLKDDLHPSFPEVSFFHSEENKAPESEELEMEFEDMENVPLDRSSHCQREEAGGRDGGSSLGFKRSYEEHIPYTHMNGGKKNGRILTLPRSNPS
Sequence of Insulin receptor-related protein (Homo sapiens) (P14616 27-742 limits assumed): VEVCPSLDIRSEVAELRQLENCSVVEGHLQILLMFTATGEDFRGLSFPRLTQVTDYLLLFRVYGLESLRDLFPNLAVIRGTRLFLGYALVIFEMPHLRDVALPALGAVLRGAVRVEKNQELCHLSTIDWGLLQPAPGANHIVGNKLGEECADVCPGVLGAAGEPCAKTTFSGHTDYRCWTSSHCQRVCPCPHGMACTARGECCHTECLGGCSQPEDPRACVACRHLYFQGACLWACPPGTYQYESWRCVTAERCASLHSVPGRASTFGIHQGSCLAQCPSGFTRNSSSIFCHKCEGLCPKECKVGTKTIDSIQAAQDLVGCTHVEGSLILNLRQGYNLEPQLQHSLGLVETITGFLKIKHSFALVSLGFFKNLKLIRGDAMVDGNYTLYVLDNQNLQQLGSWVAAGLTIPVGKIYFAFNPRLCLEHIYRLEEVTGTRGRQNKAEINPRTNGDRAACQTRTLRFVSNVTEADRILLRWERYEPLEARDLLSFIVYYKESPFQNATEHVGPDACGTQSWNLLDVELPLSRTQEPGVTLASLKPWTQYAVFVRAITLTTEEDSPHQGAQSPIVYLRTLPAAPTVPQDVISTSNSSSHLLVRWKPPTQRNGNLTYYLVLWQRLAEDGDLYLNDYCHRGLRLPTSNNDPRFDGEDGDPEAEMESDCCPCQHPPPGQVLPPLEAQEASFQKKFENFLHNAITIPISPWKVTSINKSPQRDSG
Sequence of Insulin receptor-related protein (Homo sapiens) (P14616 747-1297 limits assumed): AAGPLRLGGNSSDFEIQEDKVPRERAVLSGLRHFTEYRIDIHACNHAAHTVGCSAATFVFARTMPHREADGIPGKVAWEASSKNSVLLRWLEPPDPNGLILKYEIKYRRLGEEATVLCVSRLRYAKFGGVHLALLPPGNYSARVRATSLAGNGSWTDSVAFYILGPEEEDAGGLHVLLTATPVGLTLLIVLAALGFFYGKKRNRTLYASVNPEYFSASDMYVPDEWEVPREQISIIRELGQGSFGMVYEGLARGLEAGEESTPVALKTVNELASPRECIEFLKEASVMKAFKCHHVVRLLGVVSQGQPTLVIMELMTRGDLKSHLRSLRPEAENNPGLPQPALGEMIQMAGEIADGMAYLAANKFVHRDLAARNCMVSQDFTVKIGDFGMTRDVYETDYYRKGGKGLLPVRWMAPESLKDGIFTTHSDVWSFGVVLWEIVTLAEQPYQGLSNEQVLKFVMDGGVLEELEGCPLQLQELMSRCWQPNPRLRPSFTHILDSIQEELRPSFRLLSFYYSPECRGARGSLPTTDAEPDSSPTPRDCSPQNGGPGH
Sequence of Tyrosine-protein kinase HCK (Homo sapiens) (P08631 2-526 limits assumed): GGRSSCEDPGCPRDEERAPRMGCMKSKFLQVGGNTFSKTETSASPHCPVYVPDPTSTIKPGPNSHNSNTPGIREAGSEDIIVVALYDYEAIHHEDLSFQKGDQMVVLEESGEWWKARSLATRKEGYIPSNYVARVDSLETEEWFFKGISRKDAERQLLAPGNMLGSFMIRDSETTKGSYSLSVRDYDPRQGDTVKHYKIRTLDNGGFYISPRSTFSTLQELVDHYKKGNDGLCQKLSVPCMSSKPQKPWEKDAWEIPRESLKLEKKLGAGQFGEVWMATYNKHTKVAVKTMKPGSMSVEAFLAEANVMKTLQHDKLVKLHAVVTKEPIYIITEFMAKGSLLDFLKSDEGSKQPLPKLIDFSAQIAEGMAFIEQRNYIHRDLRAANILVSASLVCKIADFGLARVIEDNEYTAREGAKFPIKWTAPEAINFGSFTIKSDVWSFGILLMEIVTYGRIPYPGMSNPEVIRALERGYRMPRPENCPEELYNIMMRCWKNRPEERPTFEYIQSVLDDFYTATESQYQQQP

| Compound | inhibition [1] | inhibition [2] | inhibition [3] | inhibition [4] | inhibition [5] | inhibition [6] | inhibition [7] | inhibition [8] | inhibition [9] | inhibition [10] |
| --- | --- | --- | --- | --- | --- | --- | --- | --- | --- | --- |
| CN(c1ccc(NC(=O)Nc2c(Cl)cccc2Cl)cc1)c1ccnc(Nc2cccc(CS(C)(=O)=O)c2)n1 | 12.4% | 22.5% | 48.9% | 5.47% | 4.63% | 1.49% | 3.45% | 2.73% | 4.71% | 54.1% |
| O=C(Nc1n[nH]c2nc(-c3ccc(O)cc3)c(Br)cc12)C1CC1 | 14.5% | 12.2% | 28.4% | 5.22% | 5.83% | 7.55% | 6.22% | 1.99% | 1.59% | 2.89% |
| COc1cccc(/C=N/Nc2ncnc3c2cnn3-c2cccc(OC)c2)c1 | 7.98% | 4.96% | 6.95% | 2.01% | 1.32% | 6.27% | 3.35% | 1.18% | 1.31% | 0.35% |
| CCC(=O)Nc1ccc(C)c(-c2ccc(C(=O)NCC3CC3)cc2)c1 | 4.1% | 5.93% | 4.04% | 3.84% | 1.32% | 4.28% | 5.36% | 0% | 1.59% | -0.06% |
| COc1cc2ncn(-c3cc(OCc4cccs4)c(C(N)=O)s3)c2cc1OC | 10.6% | 4.48% | 23.4% | -8.52% | -6.38% | -0.44% | 2.03% | 0.43% | 1.63% | -1% |
| CCc1cccc(CC)c1/C=C/c1cncc(C(=O)NC)c1 | 3.44% | 5.19% | 10% | 3.36% | 3.86% | 1.7% | 1.65% | 5.5% | 2.06% | 0.83% |
| Cc1ccc(NC(=O)c2ccoc2)cc1-c1ccc(C(=O)NCC2CC2)cc1 | 1.16% | 4.54% | 5.55% | 2.46% | 1.25% | 1.81% | 3.42% | 0.32% | 0.32% | -0.83% |
| O=C1NC(=O)C(c2cccc(Cl)c2)=C1Nc1ccc(Cl)c(C(=O)O)c1 | 6.23% | 3.57% | 3.65% | 2.14% | 3.35% | 4.57% | 7.53% | 1.75% | 1.42% | 1.1% |
| O=C(Nc1n[nH]c2nc(-c3ccco3)ccc12)C1CC1 | 1.67% | 3.22% | 7.96% | 1.21% | 2.33% | -3.11% | 0.45% | 1.25% | 0.79% | 1.08% |
| O=C(Nc1n[nH]c2cc(-c3ccccc3)ccc12)C1CC1 | 5.27% | 8.61% | 15.8% | 10.5% | 11.2% | 3.96% | 5.84% | 2.53% | 0.58% | 1.56% |
| CCc1nccc2c1nc(-c1nonc1N)n2CC | 0.11% | 11.6% | 16.3% | -0.66% | 2.4% | 0.64% | 0.74% | -0.83% | -1.07% | 0.88% |
| CCS(=O)(=O)c1ccc(OC)c(Nc2ncc(-c3cccc(-c4ccccc4F)c3)o2)c1 | 85.6% | 16.9% | 64.4% | 2.3% | 3.39% | 2.01% | 1.9% | -1.45% | -0.35% | 0.42% |
| COC(=O)Nc1nc2ccc(Sc3ccc(NC(=O)Nc4cc(C(F)(F)F)ccc4F)cc3)cc2[nH]1 | 3.27% | 39.5% | 14.4% | 10.6% | 6.91% | 2.28% | -0.75% | 1.45% | -0.55% | 0.19% |
| COc1cc2ncn(-c3cc(OCc4ccccc4C(F)(F)F)c(C(C)=O)s3)c2cc1OC | 8.03% | 5.79% | 9.81% | -2.34% | 1.09% | -1.39% | -0.63% | 5% | 3.18% | 0.57% |
| c1ccc(-c2n[nH]cc2-c2ccnc(-c3ccc(OCCN4CCOCC4)cc3)c2)nc1 | 4.24% | 1.69% | 4.55% | -2.45% | -2.14% | -2.85% | -1.85% | -0.78% | -0.34% | 5.52% |
| COc1ccc2cc(-c3c(-c4ccncc4)nc(-c4ccc(S(C)(=O)=O)cc4C)n3C)ccc2c1 | 7.37% | 5.89% | 13.1% | 4.23% | 3.79% | 7.46% | 5.18% | 2.39% | 2.25% | 1.82% |
| C#Cc1cccc(Nc2ncnc3ccc(OCCCCNCCS(C)(=O)=O)cc23)c1 | 2.18% | 11.1% | 20.5% | -0.58% | -2.48% | 8.82% | 4.34% | 2.65% | 2.49% | -1.95% |

| Compound | inhibition [1] | inhibition [2] | inhibition [3] | inhibition [4] | inhibition [5] | inhibition [6] | inhibition [7] | inhibition [8] | inhibition [9] | inhibition [10] |
| --- | --- | --- | --- | --- | --- | --- | --- | --- | --- | --- |
| COc1cc(Nc2ncc3c(C)nc(-c4cccc(Oc5ccccc5)c4)n3n2)cc(OC)c1OC | 8.45% | 3.59% | 5.25% | 3.82% | 5.13% | 5.22% | 8.16% | 2.99% | 3.66% | 0.96% |
| CN(C)CCOc1ccc(-c2cc(-c3ccc4c(c3)CCC4=NO)c(-c3ccncc3)o2)cc1 | 8% | -2.29% | 2.91% | -3.2% | 0.2% | 3.17% | 1.94% | -1.33% | -1.94% | -1.36% |
| O=C1Nc2ccccc2/C1=C/Nc1ccc(-n2cncn2)cc1 | 7.09% | 5.82% | 11.7% | 10.8% | 16.7% | 9.38% | 14.8% | 2.54% | 5.98% | 1.26% |
| CS(=O)(=O)CCNCc1cc(-c2cc3c(Nc4ccc(OCc5cccc(F)c5)c(Cl)c4)ncnc3s2)cs1 | 2.71% | 6.52% | 7.87% | 5.7% | 4.5% | 11.5% | 4.74% | 1.69% | 2.82% | 1.89% |
| C[C@@H](Oc1cc(-n2cnc3ccc(OC4CCN(C)CC4)cc32)sc1C(N)=O)c1ccccc1Cl | -4.42% | 6.15% | 13% | -9.14% | 0.05% | 10.4% | -1.99% | 2.49% | 3.03% | -2.4% |
| Fc1ccc(-c2ncn(CCCN3CCOCC3)c2-c2ccncc2)cc1 | -2.27% | -1.42% | 2.38% | 2.24% | -1.55% | -0.34% | 0.12% | -0.04% | 0.12% | 0.83% |
| COc1ccc2cc(-c3c(-c4ccncc4)nc(-c4ccc([S+](C)[O-])cc4C)n3C)ccc2c1 (stereo not given) | 1.8% | -0.56% | 4.6% | 0.87% | 1.27% | 0.15% | 2.57% | -0.96% | 1.18% | 0.02% |
| NC(=O)Cc1ccccc1Oc1nccc(-c2c(-c3ccc(F)cc3)ncn2C2CCNCC2)n1 | 2.13% | 2.65% | 5.75% | 3.37% | 3.6% | 5.96% | 6.34% | 0.84% | 1.69% | 1.33% |
| CN(C)c1ccc2c(c1)/C(=C/Nc1ccc(S(N)(=O)=O)cc1)C(=O)N2 | 13.1% | 4.88% | 20.5% | 9.21% | 11.9% | 3.88% | 6.31% | 0.97% | 3.14% | 1.03% |
| COc1cc(Nc2ncc(-c3ccccc3)o2)cc(OC)c1OC | 37.5% | 3.3% | 31.2% | 1.91% | 2.07% | 4.48% | -0.22% | -2.58% | -1.95% | -0.21% |
| Cc1ccc(C(=O)NC(C)C)cc1-c1ccc(C(=O)NCC2CC2)cc1 | 0.91% | -3.59% | -1.19% | -3.27% | -3.34% | -1.9% | -4.51% | -4.15% | -4.41% | -1.4% |
| CCS(=O)(=O)c1ccc(OC)c(Nc2ncc(-c3ccccc3Cl)o2)c1 | 19.1% | 4.06% | 11.8% | 1.62% | 5.87% | -0.92% | 3.26% | 1.25% | 3.78% | 0.29% |
| COc1ccc(-c2ccc3c(NC(=O)C4CC4)n[nH]c3n2)cc1 | 4% | -0.93% | 5.16% | 1.17% | 0.43% | 1.07% | 3.1% | 0.55% | 0.43% | 0.61% |
| COc1cc(C)c(N(C)C(=O)CN(C)C)cc1Nc1nc(Nc2cccc(F)c2C(N)=O)c2cc[nH]c2n1 | -2.41% | 2.52% | 4.78% | 31.2% | 81.6% | 52.5% | 107% | 5.09% | 17.1% | -2.44% |
| COc1cc2ncn(-c3cc(OCCc4ccccc4)c(C(N)=O)s3)c2cc1OC | 2.86% | 2.34% | 11.2% | 1.99% | 2.07% | 2.51% | 0.56% | 2.17% | 2.64% | 1.33% |
| C[C@@H](Oc1cc(-n2cnc3ccc(OCC4CCN(C)CC4)cc32)sc1C(N)=O)c1ccccc1Cl | 15.3% | 8.11% | 29.6% | 6.33% | 7.27% | 6.64% | 8.87% | 2.3% | 3.31% | 2.76% |
| NS(=O)(=O)c1ccc(N/N=C2\C(=O)Nc3ccc(C(=O)NCCCn4ccnc4)cc32)cc1 | 19.2% | 5.3% | 17.8% | 2.13% | 3.17% | 6.3% | 6.66% | 2.1% | 3.71% | 1.19% |

Source: ChEMBL document CHEMBL1961873, “Compounds: GSK PKIS; Assays: Nanosyn kinase panel” (2012)
